Measurements reported in PubChem BioAssay (NCI).
The panel holds about 83,000 compounds, 20% with a hit somewhere; the sample as a whole holds those more often.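 For each line, cells grew in 96-well plates with the test compound present at a single concentration for 48 hours.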 Calls of active or inactive are those of the source. The calls were made as follows: active = growth percent below 10; inactive = the rest.

How the values were obtained:
Test in all cases: NCI-60 one-dose screen, 48 h (100 = growth as untreated, 0 = no growth, -100 = all killed)
Conditions in all cases: 10 µM unless noted
[1] = tested on: NCI-H23 lung
[2] = tested on: NCI-H226 lung
[3] = tested on: NCI-H322M lung
[4] = tested on: HOP-62 NSCLC
[5] = tested on: NCI-H460 lung
[6] = tested on: HOP-92 NSCLC
[7] = tested on: A549/ATCC NSCLC
[8] = tested on: 786-0 renal
[9] = tested on: COLO 205 colon

Measured: growth

CCOC(=O)CCN(c1c(Cl)ssc1=O)C(C)C
inactive: [1] 105% | [2] 112% | [3] 102% | [4] 106% | [5] 106% | [6] 97% | [7] 93.9% | [8] 98.9% | [9] 115%

C=C1CCC2C(C)(COC(=O)CC)C(OC(=O)CC)CCC2(C)C1C/C=C1/C(=O)OCC1OC(=O)CC (stereo unspecified)
inactive: [1] 57.4% | [3] 75.6% | [5] 79.6% | [7] 46.1%
active: [2] -18.3% | [4] -17.7% | [6] -9.73% | [8] -97.4% | [9] -28.1%

CCN(CC)CCOCC[C@H]1CC[C@H]2[C@@H]3[C@H](C)Cc4cc(OS(N)(=O)=O)ccc4[C@H]3CC[C@]12C
active: [1] -87.4% | [2] -61.9% | [3] -24.9% | [4] -96.7% | [5] -85.2% | [6] -88.2% | [7] -90.2% | [8] -99.6% | [9] -78.5%

COc1cc2c(cc1OC)C(CC1(O)CCCCC1)N(S(=O)(=O)c1ccc(C)cc1)CC2 (stereo unspecified)
inactive: [1] 29.3% [100 µM] | [2] 57.6% [100 µM] | [3] 57.8% [100 µM] | [4] 79.3% [100 µM] | [7] 20.9% [100 µM] | [8] 29.7% [100 µM]
active: [5] 8.16% [100 µM] | [6] -10.6% [100 µM] | [9] 1.18% [100 µM]
